In PubChem BioAssay (NCI) one finds growth data, which are given here for 8 molecules.

Compounds without any hit were thinned out: in the full panel of roughly 83,000, 20% have a hit.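 Cells were grown in 96-well plates and exposed to the test compound at a single concentration for 48 hours; results are reported as percent growth, with values below 10 considered active.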 Values without a mark were called inactive. The source made the active and inactive calls.

Among the test systems are DU-145 prostate; K-562 leukemia; MALME-3M melanoma; MDA-MB-231 breast; RXF 393 renal; SF-268 CNS; SF-295 CNS; UACC-257 melanoma; M14 melanoma; HCT-15 colon; HT29 colon; SNB-75 CNS; SNB-19 CNS; U251 CNS; PC-3 prostate; SK-MEL-5 melanoma; UACC-62 melanoma; LOX IMVI melanoma; SK-MEL-28 melanoma.
What all share (experiment): NCI-60 one-dose screen, 48 h (100 = growth as untreated, 0 = no growth, -100 = all killed)
Conditions in all cases: 10 µM unless noted

Regarding `CCN(C(=O)CN1CCN(c2cc3c(cc2F)c(=O)c(C(=O)O)cn3C2CC2)CC1)c1nc(-c2ccc(OC)cc2)cs1`, the growth was 35.7% in the experiment on DU-145 prostate; 32.5% with K-562 leukemia; 66.1% with MALME-3M melanoma; 68.5% in the experiment with MDA-MB-231 breast; 74.9% with RXF 393 renal; 59.8% in the experiment with SF-268 CNS. Further, the growth in the experiment on SF-295 CNS was 94.6%; with UACC-257 melanoma, 43.1%; with M14 melanoma, 48.7%; in the experiment with HCT-15 colon, 51.5%; with HT29 colon, 7.28% (active); in the experiment on SNB-75 CNS, 81.8%. In addition, the growth in the experiment on SNB-19 CNS is 78.2%; in the experiment with U251 CNS, 14.1%; in the experiment on PC-3 prostate, 20.9%; in the experiment with SK-MEL-5 melanoma, 28.9%; with UACC-62 melanoma it was 17.1%; in the experiment with LOX IMVI melanoma, -57.9% (active). In the experiment with SK-MEL-28 melanoma, the growth is 45.1%.

On to `Cc1ccn2c(-c3csc(Nc4cccc(O)c4)n3)c(C)nc2c1`, for which the growth with DU-145 prostate was 17.7%; in the experiment on K-562 leukemia it was 2.56% (active); in the experiment on MALME-3M melanoma it was 65.4%; in the experiment on MDA-MB-231 breast, -1.81% (active); in the experiment with RXF 393 renal, 0.213% (active); in the experiment with SF-268 CNS, 39.5%. Besides, the growth with SF-295 CNS was 16.3%; with UACC-257 melanoma, 77.2%; in the experiment with M14 melanoma, 16%; in the experiment on HCT-15 colon it was 17.1%; in the experiment on HT29 colon it was 61.7%; in the experiment on SNB-75 CNS, -2.73% (active). The growth was 49.2% in the experiment on SNB-19 CNS; 28.6% in the experiment with U251 CNS; 26.6% with PC-3 prostate; -42.9% (active) in the experiment on SK-MEL-5 melanoma; 21.5% in the experiment on UACC-62 melanoma; 37.7% in the experiment on SK-MEL-28 melanoma.

Regarding `COc1ccc(C(=O)/C=C/c2c(Cl)c3c(c(OC)c2Cl)OCC(=O)N3)cc1`, the growth in the experiment on DU-145 prostate is 18.7%; in the experiment on K-562 leukemia it was 3.42% (active); in the experiment on MALME-3M melanoma it was 66.8%; with MDA-MB-231 breast, 34.9%; in the experiment with RXF 393 renal, 36.3%; with SF-268 CNS it was 29.9%. The growth in the experiment with SF-295 CNS is 32.1%; in the experiment with UACC-257 melanoma, 50%; in the experiment on M14 melanoma it was 17.7%; in the experiment with HCT-15 colon it was 20.1%; with HT29 colon, 7.82% (active); with SNB-75 CNS it was 37%. In addition, the growth in the experiment with SNB-19 CNS was 59.6%; with PC-3 prostate it was 52.1%; in the experiment on SK-MEL-5 melanoma, 21.2%; in the experiment with UACC-62 melanoma, 46.7%; in the experiment with LOX IMVI melanoma, -36.1% (active); in the experiment on SK-MEL-28 melanoma, 48.2%.

Turning to `Clc1cccc(Nc2nc(Nc3cnc4ccccc4c3)c3[nH]cnc3n2)c1`, the growth in the experiment on DU-145 prostate was 82.6%; in the experiment on K-562 leukemia it was 81.5%; with MALME-3M melanoma, 116%; in the experiment on MDA-MB-231 breast, 47.7%; in the experiment on RXF 393 renal, 69.7%; with SF-268 CNS it was 82.4%. Besides, the growth in the experiment with SF-295 CNS is 94.6%; with UACC-257 melanoma, 81.7%; in the experiment on M14 melanoma, 88%; with HCT-15 colon, 94.4%; with HT29 colon, 79%; in the experiment on SNB-75 CNS, 52.4%. For the same molecule, the growth in the experiment on SNB-19 CNS is 80.6%; in the experiment on U251 CNS, 76.4%; in the experiment with PC-3 prostate, 49.2%; with SK-MEL-5 melanoma, 53%; with UACC-62 melanoma, 47.9%; in the experiment with LOX IMVI melanoma, 77.4%. Also, the growth in the experiment on SK-MEL-28 melanoma is 86.4%.

With `N=c1c2ccccc2nc2n1CCCCC2`, the growth with DU-145 prostate was 118%; with K-562 leukemia, 121%; in the experiment with MALME-3M melanoma, 107%; in the experiment with MDA-MB-231 breast, 110%; with RXF 393 renal, 110%; in the experiment with SF-268 CNS it was 106%. The growth in the experiment on SF-295 CNS is 109%; in the experiment with UACC-257 melanoma it was 110%; in the experiment with M14 melanoma, 108%; in the experiment on HCT-15 colon, 110%; in the experiment on HT29 colon it was 110%; in the experiment with SNB-75 CNS it was 99.7%. The growth with SNB-19 CNS is 103%; in the experiment on U251 CNS, 101%; in the experiment on PC-3 prostate, 116%; in the experiment on SK-MEL-5 melanoma it was 100%; with UACC-62 melanoma, 106%; in the experiment with LOX IMVI melanoma, 106%. Also, the growth in the experiment with SK-MEL-28 melanoma was 103%.

Turning to `COc1ccc(C2CC(=O)Nc3c2c(C)nn3-c2nc3ccccc3[nH]2)cc1` (stereo not drawn), the growth in the experiment with DU-145 prostate is 89.1%; with K-562 leukemia, -33.9% (active); with MALME-3M melanoma, 28.8%; in the experiment with MDA-MB-231 breast, 109%; in the experiment on RXF 393 renal, 101%; in the experiment on SF-268 CNS, 47.9%. Further, the growth was 85.9% in the experiment with SF-295 CNS; 111% in the experiment on UACC-257 melanoma; 84.5% in the experiment on M14 melanoma; 99.6% in the experiment with HCT-15 colon; 103% with HT29 colon; 103% in the experiment on SNB-75 CNS. In addition, the growth in the experiment with SNB-19 CNS is 113%; in the experiment with U251 CNS, 103%; in the experiment on PC-3 prostate, 38.7%; in the experiment on SK-MEL-5 melanoma it was 95.5%; with UACC-62 melanoma, 104%; in the experiment with SK-MEL-28 melanoma it was 105%.

On to `COc1ccc(-c2csc(NC(=O)CN3CCN(c4cc5c(cc4F)c(=O)c(C(=O)O)cn5C4CC4)CC3)n2)cc1`, for which the growth in the experiment on DU-145 prostate was 30.2%; with K-562 leukemia, 19%; in the experiment with MALME-3M melanoma, 15.4%; in the experiment with MDA-MB-231 breast, 11.9%; in the experiment with RXF 393 renal it was 18.7%; in the experiment with SF-268 CNS it was 29.2%. Also, the growth in the experiment on SF-295 CNS is -4.67% (active); in the experiment with UACC-257 melanoma, -13.4% (active); in the experiment on M14 melanoma, 20.3%; in the experiment on HCT-15 colon it was 14.6%; in the experiment with HT29 colon, 4.05% (active); with SNB-75 CNS, 11.7%. Besides, the growth in the experiment on SNB-19 CNS is 16.4%; with U251 CNS, 7.92% (active); in the experiment with PC-3 prostate, 11.2%; with SK-MEL-5 melanoma, -24.6% (active); in the experiment on UACC-62 melanoma, 12.1%; in the experiment with LOX IMVI melanoma, -80% (active). In addition, the growth in the experiment with SK-MEL-28 melanoma is 39.4%.

`CS(=O)(CCCCN=C=S)=NC(=O)c1c(F)c(F)c(F)c(F)c1F` (stereo not drawn): the growth in the experiment on DU-145 prostate is 91.1%; with K-562 leukemia it was 60.8%; in the experiment with MALME-3M melanoma, 58.7%; with MDA-MB-231 breast, 91.8%; in the experiment with RXF 393 renal, 94.2%; with SF-268 CNS, 101%. For the same molecule, the growth in the experiment on SF-295 CNS was 97.8%; in the experiment with UACC-257 melanoma, 83.5%; in the experiment on M14 melanoma it was 98.4%; in the experiment on HCT-15 colon, 59.4%; with HT29 colon it was 90.2%; in the experiment on SNB-75 CNS, 97.4%. The growth in the experiment with SNB-19 CNS is 90.4%; in the experiment on PC-3 prostate it was 88.6%; in the experiment with SK-MEL-5 melanoma, 98.7%; with UACC-62 melanoma, 88.7%; in the experiment with LOX IMVI melanoma it was 60.6%; in the experiment on SK-MEL-28 melanoma, 97.6%.
